Reference: PubChem BioAssay (NCI)
This is part of a sample that, as a whole, favours compounds with a hit. Of some 79,000 tested, about 15% had one in any assay. Calls of active or inactive are those of the source. Cut-off read from the data, not from the text of the source: active = growth inhibition above about 70%; inactive = the rest.

How the values were obtained:
[1] = NCI Yeast Anticancer Drug Screen. Data for the rad52 strain (AID 147);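 note: 0% = growth of vehicle-treated control cultures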; settings: S. cerevisiae rad52 mutant growth inhibition, stronger effect = higher value
Procedure, shortened: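 Growth of repair-deficient yeast cells was compared between compound-treated and vehicle-treated cultures to give percent inhibition.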

[2] = NCI Yeast Anticancer Drug Screen. Data for the wt1 strain (AID 149);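 note: 0% = growth of vehicle-treated wt1 cultures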; settings: S. cerevisiae wt1 strain (SPY 50644) growth inhibition, stronger effect = higher value
Procedure, shortened: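 Measured: growth of wt1 yeast under compound versus vehicle treatment, reported as inhibition.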

[3] = NCI Yeast Anticancer Drug Screen. Data for the rad50EPP+ strain (AID 151);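 note: 0% = growth of vehicle-treated control cultures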; settings: S. cerevisiae rad50 mutant strain, stronger effect = higher value
Procedure, shortened: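 Measured: growth inhibition of rad50EPP+ yeast. Reference: vehicle-treated controls. Screen uses strains with defined genetic alterations in DNA damage repair or cell cycle control.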

[4] = NCI Yeast Anticancer Drug Screen. Data for the mgt1 strain (AID 153); settings: S. cerevisiae mgt1 mutant growth inhibition, stronger effect = higher value
Procedure, shortened: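 Compounds were applied to mgt1 mutant yeast, and growth was then compared against vehicle-treated control cultures to give percent inhibition.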

[5] = NCI Yeast Anticancer Drug Screen. Data for the rad50 strain (AID 155);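 note: 0% = growth of vehicle-only cultures of the same strain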; settings: S. cerevisiae rad50 strain growth inhibition, stronger effect = higher value
Procedure, shortened: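 Growth of the mutant yeast was measured after compound exposure and referenced to vehicle-treated cultures.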

[6] = NCI Yeast Anticancer Drug Screen. Data for the mec2-1 strain (AID 157); settings: S. cerevisiae mec2-1 strain, stronger effect = higher value
Procedure, shortened: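 Compounds were applied to mec2-1 yeast cells. Their growth was then compared with that of vehicle-treated cultures to give growth inhibition.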

[7] = NCI Yeast Anticancer Drug Screen. Data for the rad14 strain (AID 159);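 note: 0% = growth of vehicle-treated control cultures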; settings: S. cerevisiae rad14 strain growth inhibition, stronger effect = higher value
Procedure, shortened: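 Here, inhibition of yeast growth was measured after compound exposure, using a strain with a genetic defect in DNA damage repair and vehicle-treated cultures as the reference.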

[8] = NCI Yeast Anticancer Drug Screen. Data for the sgs1 mgt1 strain (AID 161);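 note: 0% = growth of cultures given vehicle only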; settings: S. cerevisiae sgs1 mgt1 strain, stronger effect = higher value
Procedure, shortened: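 This yeast growth screen uses a strain with defined DNA-repair lesions; compound-treated growth is compared with vehicle-treated growth.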

[9] = NCI Yeast Anticancer Drug Screen. Data for the CLN2oe strain (AID 163);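 note: 0% = growth of vehicle-only control cultures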; settings: S. cerevisiae CLN2oe strain, stronger effect = higher value
Procedure, shortened: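 Cells of an engineered yeast line with disturbed cell-cycle regulation are treated with compound. Inhibition of growth is then calculated relative to the vehicle-treated reference.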

[10] = NCI Yeast Anticancer Drug Screen. Data for the cln2 rad14 strain (AID 165);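 note: 0% = growth equal to vehicle treated cultures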; settings: S. cerevisiae cln2 rad14 strain, stronger effect = higher value
Procedure, shortened: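 Strain: cln2 rad14 yeast, altered in cell cycle control and DNA damage repair. Read-out: growth inhibition vs vehicle.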

[11] = NCI Yeast Anticancer Drug Screen. Data for the bub3 strain (AID 167); settings: S. cerevisiae bub3 mutant strain, stronger effect = higher value
Procedure, shortened: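 Whole-cell yeast assay. The mutant strain was incubated with compounds, and growth inhibition was determined by comparison with vehicle-treated cells.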

[12] = NCI Yeast Anticancer Drug Screen. Data for the wt2 strain (AID 169);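 note: 0% = growth of vehicle-treated yeast cultures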; settings: S. cerevisiae wt2 strain growth inhibition, stronger effect = higher value
Procedure, shortened: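 Growth of compound-treated yeast is measured and expressed as inhibition relative to vehicle-only controls.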

[13] = NCI Yeast Anticancer Drug Screen. Data for the mlh1 strain (AID 171);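 note: 0% = growth of vehicle-treated control cultures of the same strain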; settings: S. cerevisiae mlh1 strain growth inhibition, stronger effect = higher value
Procedure, shortened: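 Test agents were incubated with yeast bearing a defined DNA damage repair or cell cycle control alteration; values are growth inhibition normalised to vehicle-treated cultures.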

[14] = NCI Yeast Anticancer Drug Screen. Data for the sgs1 strain (AID 173);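 note: 0% = growth of vehicle-only control cultures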; settings: S. cerevisiae sgs1 mutant, stronger effect = higher value
Procedure, shortened: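 Strain with an altered DNA repair or cell cycle pathway exposed to compound. Growth then measured. Value = inhibition versus vehicle control.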

[15] = NCI Yeast Anticancer Drug Screen. Data for the mlh1 rad18 strain (AID 175); settings: S. cerevisiae mlh1 rad18 strain growth inhibition, stronger effect = higher value
Procedure, shortened: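 A repair-deficient yeast strain is exposed to test compound, and growth is scored relative to vehicle-treated controls.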

[16] = NCI Yeast Anticancer Drug Screen. Data for the rad18 strain (AID 177); settings: S. cerevisiae rad18 mutant growth inhibition, stronger effect = higher value
Procedure, shortened: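 DNA-repair-defective yeast; compound treatment; growth inhibition scored against vehicle.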

[17] = at 5.0 µM (retest, dose inferred, filed as 0.5)
[18] = at 50.0 µM (retest, dose inferred, filed as 5.0)

Measured: growth inhibition

COc1cc(C2c3cc4c(cc3OC(Nc3ccccc3)C2C)OCO4)cc(OC)c1O (stereo unspecified)
inactive: [1]; at 1.2 µM 1% | [1]; at 3.7 µM 2% | [1]; at 11.0 µM 0% | [1]; at 33.0 µM 2% | [2]; at 1.2 µM 1% | [2]; at 3.7 µM -1% | [2]; at 11.0 µM 2% | [2]; at 33.0 µM 0% | [2]; at 100.0 µM 30% | [3]; at 1.2 µM -1% | [3]; at 3.7 µM -3% | [3]; at 11.0 µM 1% | [3]; at 33.0 µM 1% | [3]; at 100.0 µM 0% | [4]; at 1.2 µM -1% | [4]; at 3.7 µM -3% | [4]; at 11.0 µM -3% | [4]; at 33.0 µM 15% | [4]; at 100.0 µM 38% | [5]; at 1.2 µM 2% | [5]; at 3.7 µM 2% | [5]; [17] -3% | [5]; at 11.0 µM 2% | [5]; at 33.0 µM 2% | [5]; [18] 64% | [6]; at 1.2 µM 0% | [6]; at 3.7 µM 1% | [6]; [17] -5% | [6]; at 11.0 µM 1% | [6]; at 33.0 µM 1% | [6]; at 50.0 µM 36.1% | [6]; at 100.0 µM 67% | [7]; at 1.2 µM 1% | [7]; at 3.7 µM 1% | [7]; at 11.0 µM 4% | [7]; at 33.0 µM 5% | [7]; at 100.0 µM 51% | [8]; [17] -3% | [8]; [18] 6% | [8]; at 50.0 µM 58.7% | [9]; at 1.2 µM 1% | [9]; at 3.7 µM 0% | [9]; at 11.0 µM 1% | [9]; at 33.0 µM 0% | [9]; at 100.0 µM 39% | [10]; [17] 3% | [10]; [18] 52% | [10]; at 50.0 µM 6.9% | [11]; at 1.2 µM -1% | [11]; at 3.7 µM -5% | [11]; [17] 11% | [11]; at 11.0 µM -1% | [11]; at 33.0 µM 0% | [11]; [18] 51% | [11]; at 50.0 µM 43.8% | [11]; at 100.0 µM 41% | [12]; at 1.2 µM -1% | [12]; at 3.7 µM -2% | [12]; at 11.0 µM -1% | [12]; at 33.0 µM 0% | [12]; at 100.0 µM 68% | [13]; at 1.2 µM -3% | [13]; at 3.7 µM -1% | [13]; at 11.0 µM 0% | [13]; at 33.0 µM -3% | [13]; at 100.0 µM 61% | [14]; at 1.2 µM -1% | [14]; at 3.7 µM 0% | [14]; at 11.0 µM 0% | [14]; at 33.0 µM 2% | [14]; at 100.0 µM 65% | [15]; [17] -1% | [16]; at 1.2 µM 0% | [16]; at 3.7 µM -1% | [16]; at 11.0 µM -7% | [16]; at 33.0 µM 1%
active: [1]; at 100.0 µM 86% | [5]; at 50.0 µM 77% | [5]; at 100.0 µM 86% | [6]; [18] 78% | [15]; [18] 99% | [15]; at 50.0 µM 92.5% | [16]; at 100.0 µM 92%

Cc1ccc(CCC2=CCCc3c2ccc2ccccc32)cc1
inactive: [1]; at 1.2 µM -1% | [1]; at 3.7 µM -3% | [1]; at 11.0 µM 0% | [1]; at 33.0 µM 1% | [1]; at 100.0 µM 0% | [2]; at 1.2 µM -3% | [2]; at 3.7 µM -4% | [2]; at 11.0 µM -5% | [2]; at 33.0 µM -8% | [2]; at 100.0 µM -9% | [3]; at 1.2 µM -3% | [3]; at 3.7 µM 5% | [3]; at 11.0 µM 13% | [3]; at 33.0 µM 40% | [3]; at 100.0 µM 58% | [4]; at 1.2 µM -4% | [4]; at 3.7 µM -3% | [4]; at 11.0 µM -3% | [4]; at 33.0 µM -8% | [4]; at 100.0 µM -39% | [5]; at 1.2 µM -1% | [5]; at 3.7 µM -2% | [5]; [17] -7% | [5]; at 11.0 µM 0% | [5]; at 33.0 µM -1% | [5]; [18] -25% | [5]; at 50.0 µM 11.1% | [5]; at 100.0 µM 2% | [6]; at 1.2 µM -4% | [6]; at 3.7 µM -5% | [6]; [17] 44% | [6]; at 11.0 µM -5% | [6]; at 33.0 µM -4% | [6]; [18] 31% | [6]; at 50.0 µM 6.45% | [6]; at 100.0 µM 5% | [7]; at 1.2 µM -4% | [7]; at 3.7 µM -4% | [7]; at 11.0 µM 0% | [7]; at 33.0 µM 6% | [7]; at 100.0 µM 13% | [8]; [17] 5% | [8]; [18] 10% | [8]; at 50.0 µM 33% | [9]; at 1.2 µM -5% | [9]; at 3.7 µM -2% | [9]; at 11.0 µM -9% | [9]; at 33.0 µM -5% | [9]; at 100.0 µM 9% | [10]; [17] 6% | [10]; [18] -10% | [10]; at 50.0 µM 16.8% | [11]; at 1.2 µM -4% | [11]; at 3.7 µM -2% | [11]; [17] 63% | [11]; at 11.0 µM -4% | [11]; at 33.0 µM 5% | [11]; at 50.0 µM 33.8% | [11]; at 100.0 µM 15% | [12]; at 1.2 µM -3% | [12]; at 3.7 µM -5% | [12]; at 11.0 µM -5% | [12]; at 33.0 µM -8% | [12]; at 100.0 µM -8% | [13]; at 1.2 µM -3% | [13]; at 3.7 µM -4% | [13]; at 11.0 µM -4% | [13]; at 33.0 µM -1% | [13]; at 100.0 µM 4% | [14]; at 1.2 µM -5% | [14]; at 3.7 µM -4% | [14]; at 11.0 µM -1% | [14]; at 33.0 µM 0% | [14]; at 100.0 µM 3% | [15]; [17] 38% | [15]; [18] 16% | [15]; at 50.0 µM 16.9% | [16]; at 1.2 µM -4% | [16]; at 3.7 µM -1% | [16]; at 11.0 µM -2% | [16]; at 33.0 µM -2% | [16]; at 100.0 µM 2%
active: [11]; [18] 84%

O=C(c1cc(Br)ccc1O)c1cc(Br)ccc1O
inactive: [1]; at 1.2 µM 13% | [2]; at 1.2 µM 9% | [3]; at 1.2 µM 16% | [3]; at 3.7 µM 47% | [4]; at 1.2 µM 38% | [5]; at 1.2 µM 13% | [5]; at 3.7 µM 67% | [5]; [17] 2% | [6]; at 1.2 µM 29%
active: [1]; at 3.7 µM 80% | [1]; at 11.0 µM 99% | [1]; at 33.0 µM 99% | [1]; at 100.0 µM 99% | [2]; at 3.7 µM 78% | [2]; at 11.0 µM 99% | [2]; at 33.0 µM 100% | [2]; at 100.0 µM 100% | [3]; at 11.0 µM 90% | [3]; at 33.0 µM 99% | [3]; at 100.0 µM 99% | [4]; at 3.7 µM 95% | [4]; at 11.0 µM 99% | [4]; at 33.0 µM 100% | [4]; at 100.0 µM 100% | [5]; at 11.0 µM 99% | [5]; at 33.0 µM 99% | [5]; [18] 99% | [5]; at 50.0 µM 99.3% | [5]; at 100.0 µM 99% | [6]; at 3.7 µM 97%
